# Hit rate of the full screen: of about 330,000 compounds, about 7,700 (2.3%) were called active. Another 26% or so got no clear call; they are omitted. This is one part of a sample in which actives are shown more often than they occur. Values without a mark were called inactive. Calls follow the shape of the dose curve; as a rule, active = well fitted inhibition curve with a large enough effect; inconclusive = small, poorly fitted or top-dose-only effect, or effect the other way; inactive = flat fitted curve, though single readings scatter.
# Experiment: qHTS screen for small molecules that inhibit ELG1-dependent DNA repair in human embryonic kidney (HEK293T) cells expressing luciferase-tagged ELG1; also: nearly all actives have a fitted effect of over 55% in size
# Settings: HEK293T ELG1-luciferase reporter, luminescence, 16 h, DNA damage induced by 5-fluorouridine; series mostly up to 46.1 µM; activity change, negative = inhibition: at the top concentration
# In short: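 Luminescence from the luciferase reporter, measured 30 min after ONE-Glo reagent at room temperature, was the read-out. Beforehand, 2,000 cells per well were exposed for 16 hr at 37 °C to 5-fluorouridine together with compound or vehicle.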
# % is scaled to controls: 0 for no effect and ±100 for the full control effect; potency is read from the fitted curve at half-maximal effect.
SMILES,"activity change, negative = inhibition [%]",Potency
O=C(c1ccccc1)N1CCN(C(=O)c2cc3nc(-c4ccccc4)cc(C(F)(F)F)n3n2)CC1,–,7.3 µM (active)
CCn1c(C(O)c2cc(OC)ccc2OC)nc2ccccc21 (configuration not stated),-22,–
CC(C)(c1ccccc1)c1ccc(OCCN2CCCC2)cc1,3.08,–
COc1cc(C(=O)NCc2ccc(-n3cccc3)cc2)cc(OC)c1OC,14.2,–
COc1ccc(C)cc1NC(=O)CSc1cccc[n+]1[O-],0,–
C/C(=N\OC(=O)c1ccccc1)c1c(C)nc2cc(C)ccn12,-4.4,–
CCOc1ccc(NC(=O)CN(C)C(=O)COc2cccc(CC)c2)cc1OCC,12.8,–
O=C(CN1CCN(c2ccccn2)CC1)N1CCc2ccccc21,1.75,–
Cn1c(=O)oc2cc(S(=O)(=O)N3CCC(C(=O)Nc4ccc(OC(F)(F)F)cc4)CC3)ccc21,9.71,–
COc1ccc(CC(=O)Nc2nc(-c3ccc(F)c(F)c3)cs2)cc1OC,-17.4,–
Cn1c(CNC(=O)c2ccco2)nnc1SCC(=O)N1CCN(c2ccccc2)CC1,-13.3,–
Cn1c(=O)c2c(SCC(=O)NCC3CCCO3)nc(CC(C)(C)C)nc2n(C)c1=O (configuration not stated),-10,–
CCCCN(C(=O)c1ccc2ccccc2c1)c1c(N)n(CCCC)c(=O)[nH]c1=O,0,–
COc1ccc(S(=O)(=O)N2CCOCC2)cc1NC(=O)CSc1cc(C)ccc1C,-11.9,–
O=C(Nc1nc2ccc([N+](=O)[O-])cc2s1)c1ccc(S(=O)(=O)N2CCCc3ccccc32)cc1,–,2.31 µM (active)
Cc1ccc(CSCC(=O)N(C)CC(=O)Nc2ccc(C)cc2)cc1,-21.2,–
O=C(CCCCCn1c(=S)[nH]c2cc3c(cc2c1=O)OCO3)N1CCN(c2ccc(F)cc2)CC1,2.97,–
Cc1nc2ccccc2c(C)c1C(=O)c1ccc(F)cc1,–,14.6 µM (active)
CCOc1ccc(N(CC(=O)Nc2cccc(OC)c2)S(C)(=O)=O)cc1,15.1,–
CCOC(=O)[C@H]1[C@H]2COc3ccc(Cl)cc3[C@@H]2N2C(=O)c3cc(C)ccc3NC(=O)[C@@]12C,-23.2,–
Cc1ccc(C(=O)OCC(=O)Nc2ccc(Cl)cn2)cc1S(=O)(=O)N1CCOCC1,11.3,–
CCOC(=O)c1cccc(NC(=O)C2CCN(c3ncnc4c3nc3n4CCCCC3)CC2)c1,–,0.461 µM (active)
O=C(NC1CCCC1)C(c1ccco1)N(C(=O)c1ccco1)c1ccc(F)cc1 (configuration not stated),-2.68,–
CC(C)(C)OC(=O)C1=C(CO)CS[C@@H]2[C@H](NC(=O)Cc3ccccc3)C(=O)N12,11.9,–
COc1ccc(-c2c(C)cc3oc(=O)cc(-c4ccccc4)c3c2C)cc1OC,-11.1,–

SMILES,"activity change, negative = inhibition [%]",Potency
Cc1ccc(S(=O)(=O)NCCC(=O)OCC(=O)N(C)c2ccccc2)cc1,-14.6,–
COc1ccc(CCNc2ncnc3nc[nH]c23)cc1OC,–,14.6 µM (active)
Cc1cc(=O)[nH]c(SCC(=O)N2c3ccccc3CC2C)n1 (configuration not stated),11.9,–
Cc1ccn2c(=O)c(NC(=O)c3cccc4ccccc34)c(C)nc2c1,–,5.17 µM (active)
COc1ccccc1NC(=O)C1=C(C)NC(=O)NC1c1ccc(C)s1 (configuration not stated),4.16,–
COC(=O)C(C)Oc1ccc2c(c1)O/C(=C\c1cccc(Br)c1)C2=O (configuration not stated),-0.608,–
COc1ccc(NC(C)=O)cc1NC(=O)CN1CCN(C2c3ccccc3-c3ccccc32)CC1,–,0.92 µM (active)
CN(C)c1ccc(C2N(C)C(=O)c3ccccc3N2C)cc1 (configuration not stated),1.38,–
COc1cc(OC)cc(C(=O)NNC(=O)Cc2cccs2)c1,19,–
Cc1ccc(C)c(N2CCN(C(=O)CCCCCn3c(=S)[nH]c4ccc(N5CCOCC5)cc4c3=O)CC2)c1,–,5.8 µM (active)
Cc1nn(-c2ccccc2)c(C)c1/C=N/NC(=O)CSc1nc2ccccc2c(=O)n1-c1ccccc1,–,16.4 µM (active)
CCN(CC)C(=O)[C@H]1CC(CC(=O)NCc2ccco2)C(=O)N2CCc3c([nH]c4ccccc34)[C@]12C (some centres not stated),3.39,–
CCCc1cc(=O)[nH]c(SCC(=O)Nc2sc3c(c2C#N)CCCC3)n1,2.43,–
COc1ccc(-n2c(C)cc(C(=O)CSc3nnc(-c4cccs4)o3)c2C)cc1,–,6.51 µM (active)
Cc1nn(-c2ccccc2)c(C)c1NC(=O)COc1ccc(Cl)cc1Cl,–,20.6 µM (active)
Cc1cc(NC(=O)CCN2CCN(Cc3ccccc3)CC2)ccc1Br,-19.6,–
CCCCC(=O)Nc1nnc(S(=O)(=O)N(C)Cc2ccco2)s1,3.15,–
CCC(=O)Nc1ccc(S(=O)(=O)NCC2CCCO2)cc1 (configuration not stated),-9.4,–
Cc1ccccc1N1CCN(C2CCCN(C(=O)c3ocnc3C)C2)CC1 (configuration not stated),-1.3,–
O=C(CCC1CCCCC1)Nc1cc(C(F)(F)F)ccc1N1CCOCC1,-4.46,–
O=C(NCc1ccc(Cl)cc1)C1CCN(S(=O)(=O)c2cccs2)CC1,1.66,–
CCOC(=O)c1sc(NC(=O)CSc2nc3c(c(=O)n2-c2ccccc2)SCC3)c(C(=O)OCC)c1C,-7.99,–
COc1ccc(OC)c(/C(C)=N\NC(=O)c2cc3cc(Cl)ccc3n2C)c1,–,16.4 µM (active)
COc1ccc(/C(C)=N/NC(=O)CCC(=O)Nc2ccc(Cl)cc2Cl)c(OC)c1,-20.7,–
Cc1ccc2cc(C)c(N3CCN(c4ccc(F)cc4)CC3)nc2c1,2.56,–

SMILES,"activity change, negative = inhibition [%]",Potency
COc1cccc(C2CC(c3ccccc3)=NN2S(=O)(=O)c2ccccc2)c1OC (configuration not stated),-10.5,–
CCCN(CCC)c1nc2c(C)cccn2c(=O)c1/C=C1/SC(=S)N(Cc2ccco2)C1=O,-8.81,–
CCOC(=O)C1=C(C)N=c2s/c(=C\C(=O)OC)c(=O)n2C1c1ccc(OC)cc1 (configuration not stated),7.84,–
Cc1ccc(-n2nc3c(=O)n(C(C)C(=O)NCc4ccc5c(c4)OCO5)nc(C)c3c2C)cc1 (configuration not stated),-19.3,–
COc1ccc(C)cc1S(=O)(=O)N1CCN(S(=O)(=O)c2cc(C(=O)O)ccc2C)CC1,10,–
Cc1cccc(N2CCC(NCc3c(C(=O)N4CCCCC4)nc4c(C)cccn34)CC2)c1,–,25.9 µM (active)
COC(=O)c1cnc(Nc2cc(C)ccc2OC)c2ccccc12,-1.92,–
CCc1cccc(C)c1NS(=O)(=O)c1cc(Br)cnc1N,14.3,–
O=C(NCc1ccccc1CN1CCCC1)C1CCN(S(=O)(=O)c2ccc(Cl)cc2)CC1,10,–
O=S(=O)(c1ccc(Cl)cc1)c1nc(-c2ccco2)oc1N1CCCCC1,-29,–
Cc1cn(COC/C=C/c2ccccc2)c(=O)[nH]c1=O,9.83,–
COc1ccccc1C(CNC(=O)c1ccc(C)c(S(=O)(=O)N2CCCCC2)c1)N(C)C (configuration not stated),7.46,–
Cc1cccc(C(=O)N[C@H](C(=O)NCc2cccs2)C(C)C)c1,-3.69,–
CCN(CC)c1ccc(NC(=O)C2CCC(CNc3c(N4CCCC4)c(=O)c3=O)CC2)c(C)c1 (configuration not stated),-13.2,–
Cc1nn(-c2ccccc2)c2c1c(C)c(CCC(=O)NCC1CCCO1)c(=O)n2C (configuration not stated),-27.6,–
CN(CC(=O)NCC(c1ccccc1)N1CCCC1)S(=O)(=O)c1ccc(Cl)cc1 (configuration not stated),8.82,–
COc1cccc(C(=O)Nc2ccc(N3CCN(C(=O)c4ccco4)CC3)cc2)c1,–,13 µM (active)
CSc1ncccc1C(=O)NCC(c1ccco1)N1CCCCC1 (configuration not stated),13.9,–
O=Cc1cn(Cc2ccccc2)nc1-c1cccnc1,9.65,–
COc1ccc(-c2c(C)cc3oc(=O)cc(-c4ccccc4)c3c2C)cc1F,19.1,–
O=C(Nc1ccc(S(=O)(=O)NCC2CCCO2)cc1)c1ccc(F)cc1 (configuration not stated),-17.1,–
O=C(COC(=O)c1ccco1)Nc1ccc(Cl)cn1,23.5,–
COc1ccc(CCC(=O)N2CCN(S(=O)(=O)c3ccc(OC)cc3)CC2)cc1,-5.8,–
NC(=O)C1CCN(C(=O)c2cn(-c3ccccc3)nc2-c2cccnc2)CC1,7.76,–
O=C(CNCc1cccs1)Nc1cc(S(=O)(=O)N2CCCC2)ccc1Cl,–,16.4 µM (active)

SMILES,"activity change, negative = inhibition [%]",Potency
Cc1ccccc1CN1CCC(C(=O)Nc2ccc(Oc3cccnc3)cc2)CC1,-15,–
COCCn1c(SCC(=O)Nc2cc(OC)ccc2OC)nc2c(c1=O)SC(C)C2 (configuration not stated),-7.11,–
Cc1ccc(OCC(=O)Nc2ccccc2C(=O)NC2CC2)cc1,4.58,–
CSCCC(NS(=O)(=O)c1ccc(C)cc1)C(=O)NCCc1c[nH]c2ccccc12 (configuration not stated),-7.72,–
Cc1c2cnn(CC(=O)NCc3ccccn3)c(=O)c2c(C)n1Cc1ccc(Cl)cc1,-19.6,–
CN(C)c1ccc(Nc2c3c4c(cccc4n(C)c2=O)C(=O)c2ccccc2-3)cc1,–,7.31 µM (active)
CCCCCc1c(C)nc(N2CCN(Cc3ccc4c(c3)OCO4)CC2)[nH]c1=O,-15.9,–
CCc1noc(C)c1C(=O)Nc1nc2ccc(OC)cc2s1,8.8,–
COc1ccc(NC(=O)CN(C)C(=O)c2ccc(COc3ccccc3)o2)cc1,14.6,–
CCOc1ccc(-n2c(O)c(/C=N/Nc3nnc(C)c(=O)[nH]3)c3ccccc3c2=O)cc1,-3.75,–
O=C(N/N=C/c1ccc(O)c2ccccc12)c1cccnc1,-3.64,–
O=c1[nH]cccc1-c1nc2ccccc2n1Cc1ccc(Cl)cc1,1.7,–
C=CCSc1nnc(N2C(=O)C(O)=C(C(=O)c3ccco3)C2c2ccc(F)cc2)s1 (configuration not stated),-9.68,–
O=C(NC1CCCCCC1)C1CCN(C(=O)c2ccc(Cl)cc2)CC1,0.0569,–
CCOc1cccc(NC(=O)CC#N)c1,-2.32,–
Clc1ccc2nc(-c3ccccc3)nc(C(Cl)Cl)c2c1,–,2.31 µM (active)
O=C(NC(Cc1c[nH]c2ccccc12)C(=O)N/N=C/c1ccc(Br)cc1)c1cccs1 (configuration not stated),–,23.1 µM (active)
O=C(CN1CCN(c2cccc(Cl)c2)CC1)Nc1ccc(S(=O)(=O)N2CCOCC2)cc1,–,18.3 µM (active)
CN(C)c1cc[n+](Cc2ccccc2)cc1,–,8.2 µM (active)
COc1cc(OC)cc(-c2c(-c3ccc(F)cc3)c3cc(-c4ccc5cc[nH]c5c4)ccc3n2C)c1,27.6,–
CC(C)Oc1ccc(S(=O)(=O)N2CCOCC2)cc1NC(=O)C1CSC2(C)CCC(=O)N12 (configuration not stated),-16.4,–
COc1ccc(NC(=O)CN(C)C(=O)c2cccc(S(=O)(=O)N3CCN(c4ccccc4)CC3)c2)cc1,-24.7,–

# — PubChem BioAssay AID504467 (National Center for Advancing Translational Sciences (NCATS), 2011)
